Assay results: PubChem BioAssay AID435019 (Southern Research Specialized Biocontainment Screening …, 2010)
Among all 2,300 compounds or so, about 1,200 (52%) were called active. No rule for the calls is given here. So high a share suggests a set chosen from earlier hits. This is one part of the list. Measured potencies and affinities stand elsewhere.

experiment: mammalian cell cytotoxicity, dose response, cytotoxicity control for M. tuberculosis inhibitor project (AID 435019); conditions: cytotoxicity counter-screen; series mostly up to 40 µM; viability: at the top concentration;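 also: 0% = background wells and 100% = vehicle-treated cells; lower values mean fewer viable cells so more cytotoxicity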

Row | Structure (SMILES) | viability
1 | CCNCC(=O)N1c2ccccc2CCc2ccc(NC(=O)OC(C)C)cc21 | 82.4% (inactive)
2 | COC(=O)c1c(NC(=O)C(=O)N2CCCC2)sc2c1CC(C)(C)OC2 | 89.7% (inactive)
3 | CCc1c(C)sc(NC(=S)N2CCN(CC)CC2)c1C(=O)OC | 83.2% (inactive)
4 | Cc1ccc(N=Nc2c(C)[nH]n(C(N)=S)c2=O)cc1 | 83.6% (inactive)
5 | O=C1NCCC/C1=N\Nc1ccc(Br)cc1 | 94.1% (inactive)
6 | COC(=O)CNC(=O)CSc1nc2sc(-c3ccccc3)cc2c(=O)n1-c1ccccc1 | 90.4% (inactive)
7 | Cc1ccc(NC(=O)c2sccc2-n2cccc2)c(C)c1 | 93.2% (inactive)
8 | CCCCCCCCCCOC(=O)Cn1c(COc2ccc(Cl)cc2)[n+](C)c2ccccc21 | 93.5% (inactive)
9 | Nc1nonc1C(=O)NCCNCc1c(OCc2ccccc2F)ccc2ccccc12 | 94% (inactive)
10 | Cn1ccnc1C(O)c1cc(C(C)(C)C)c(O)c(C(C)(C)C)c1 (centres undefined) | 89% (inactive)
11 | C(=N\Nc1nc(-c2ccccc2)cs1)/c1ccncc1 | 88.6% (inactive)
12 | Cc1cccc(NC(=O)CCSc2nnc(Cc3ccccc3)o2)c1 | 99.5% (inactive)
13 | COC(=O)c1cccc(OC(N)=O)c1 | 97.2% (inactive)
14 | c1ccc(Cn2c3ccccc3c3nnc(SCCN4CCCCC4)nc32)cc1 | 88.8% (inactive)
15 | CC(=O)c1c(C)n(C)c2ccc(OC(=O)c3ccc([N+](=O)[O-])cc3)cc12 | 93.6% (inactive)
16 | COC(=O)CSc1ncnc2c1cnn2-c1ccc(C)cc1C | 97.7% (inactive)
17 | CCc1n[nH]c(=S)n1/N=C/c1ccc(-c2ccc(Br)cc2)o1 | 85.9% (inactive)
18 | NC(=S)N/N=C/c1ccc(-c2ccccc2)o1 | 95.2% (inactive)
19 | CCOC(=O)c1ccc(-c2c(-c3ccc4c(c3)OCO4)noc2C)cc1F | 85.7% (inactive)
20 | Cc1onc(-c2ccccc2Cl)c1C(=O)Oc1cccc2cccnc12 | 84.4% (inactive)
21 | O=c1c(C=Nc2ccc(Oc3ccccc3)cc2)c[nH]n1-c1cccc(Cl)n1 | 94.6% (inactive)
22 | Cc1nc2scc(-c3cccs3)c2c(=O)n1-n1cccc1 | 94.5% (inactive)

Row | Structure (SMILES) | viability
23 | O=C(O)/C=C/C(=O)Nc1ccc(-c2ccccc2)cc1 | 102% (inactive)
24 | O=[N+]([O-])c1cc(C=Nc2ccc3ccccc3c2)ccc1Br | 102% (inactive)
25 | Cc1ccc(S(=O)(=O)CNC(=S)c2ccc3ccccc3c2)cc1 | 87% (inactive)
26 | Cc1ccc(N2CCN(C(=O)c3cn(CC4CCCCC4)nn3)C(C)C2)cc1 (centres undefined) | 85.7% (inactive)
27 | O=c1c2ccccc2nc(/C=C/c2ccccc2)n1-c1ccc(O)cc1 | 81.8% (inactive)
28 | CCCC1CCC(C(=O)Nn2c(C)nc3ccccc3c2=O)CC1 (centres undefined) | 82.5% (inactive)
29 | Cc1ccc2[nH]c(C(=O)NN=C3CCCCC3)c(-c3ccccc3)c2c1 | 88.9% (inactive)
30 | CCc1cc(C(=O)Nc2ccc(C)cc2Br)cs1 | 92.9% (inactive)
31 | C/C(=N\NC(=O)COc1ccc(C)cc1Br)c1cc([N+](=O)[O-])cs1 | 91.1% (inactive)
32 | COc1ccccc1N1C(=O)NC(=O)/C(=C/c2ccc([N+](=O)[O-])s2)C1=O | 92.6% (inactive)
33 | Cc1cccc(CSc2nc3c(c(-c4cccs4)c2C#N)CN(C)CC3)c1 | 95.7% (inactive)
34 | COc1cc(/C=N/NC(=O)COc2ccc(C)cc2)ccc1OC(=O)c1cccs1 | 99.4% (inactive)
35 | CCCCCCOc1ccc(/C=C/C(=O)N2CCOCC2)cc1OC | 87% (inactive)
36 | CC[N+](C)(CC)CCCCOc1ccc2c(c1)C(=O)c1cc(OCCCC[N+](C)(CC)CC)ccc1-2 | 98.3% (inactive)
37 | CCCOc1ccc(-c2cnc(SCC(N)=O)nc2N)cc1 | 94.2% (inactive)
38 | O=C(/C=C/c1ccco1)Oc1ccc(C(=S)N2CCOCC2)cc1 | 92.7% (inactive)
39 | COc1ccc(NC(=O)NC(C)C2CC3CCC2C3)cc1 (centres undefined) | 88.8% (inactive)
40 | Nc1ccc(-c2nc3nc(N)nc(N)c3nc2-c2ccc(N)cc2)cc1 | 86.7% (inactive)
41 | CN1CCN(C(=O)/C=C/c2cn(-c3ccccc3)nc2-c2ccc3c(c2)OCCO3)CC1 | 91.2% (inactive)
42 | Cc1ccc(C(=O)COC(=O)C2CC(=O)N(c3nc(-c4ccccc4)cs3)C2)cc1C (centres undefined) | 87.5% (inactive)
43 | CCCCCCCCCCCCCCCC(=O)NCCO | 98.4% (inactive)
44 | CCCCCCCCNC(=O)CCNC(=O)c1ccc(C(C)(C)C)cc1 | 83.2% (inactive)

Row | Structure (SMILES) | viability
45 | CCc1ccc(NC(=O)c2ccc(C3SCC(=O)N3CCc3ccccc3)cc2)cc1 (centres undefined) | 91.9% (inactive)
46 | O=C1N[C@@H](Cc2ccccc2)C(=O)N2[C@H]3Nc4ccccc4[C@@]3([C@]34C[C@H]5C(=O)N[C@@H](Cc6ccccc6)C(=O)N5[C@H]3Nc3ccccc34)C[C@@H]12 | 86.8% (inactive)
47 | CCOC(=O)CSc1nc(C)c(C(=O)OCC)s1 | 97.8% (inactive)
48 | Cc1cc(C2N=C(N)Nc3nc4ccccc4n32)c(C)n1-c1ccccc1Cl (centres undefined) | 90.1% (inactive)
49 | CN1OC(COC(=O)c2ccc(Cl)cc2Cl)CC1c1ccccc1 (centres undefined) | 94.3% (inactive)
50 | CCC(C)Nc1nc2c(C)cccn2c(=O)c1C=Nc1ccc(OC)cc1 (centres undefined) | 91.5% (inactive)
51 | CC(=O)O[C@H]1C[C@@]2(C)[C@@H](C[C@@H](O)[C@H]3[C@@]4(C)CC[C@@H](O)[C@@H](C)[C@@H]4CC[C@@]32C)/C1=C(\CCC=C(C)C)C(=O)O | 99.3% (inactive)
52 | CN(CCCC1CCCC1)C(=O)CCc1nnc(-c2ccccc2)o1 | 83.9% (inactive)
53 | O=C(Nc1ccc2nsnc2c1)NC1CCCCC1 | 104% (inactive)
54 | COC(=O)c1ccc(-c2ncc(-c3cccc4ccccc34)o2)cc1 | 95.6% (inactive)
55 | COc1cc(C)c(/C=C/C(C)=C/C=C/C(C)=C/C(=O)O)c(C)c1C | 88.1% (inactive)
56 | CC1(C)OC(=O)C(=NNc2ccc(Cl)cc2)C(=O)O1 | 94.5% (inactive)
57 | Cc1ccc(NC(=O)c2cnc(SCC(=O)NCC3CCCO3)n(C)c2=O)cc1C (centres undefined) | 90.9% (inactive)
58 | CCn1c(SCC(=O)OC2CCCCC2)nc2ccccc2c1=O | 95.4% (inactive)
59 | Cn1c(CNc2nc(-c3ccccc3)cs2)nnc1SCC(=O)OC1CCCCC1 | 101% (inactive)
60 | CCOc1ccc(NC(=S)Nc2cc(-c3ccccc3)[nH]n2)cc1 | 86.4% (inactive)
61 | CCCc1ccc(NC(=O)C2CCN(c3cnccn3)CC2)cc1 | 95.8% (inactive)
62 | CCCc1ncc(CN2CCCC(C(=O)Nc3ccc(-c4cccc(OC)c4)cc3)C2)cn1 (centres undefined) | 81.7% (inactive)
63 | Cc1cc(C)c2nc(N3CCCC(C(=O)N4CCN(c5ncccn5)CC4)C3)sc2c1 (centres undefined) | 82.1% (inactive)
64 | Cc1ccc(C)c(N2CCN(C(=O)c3ccc4nc(N5CCOCC5)sc4c3)CC2)c1 | 84.8% (inactive)
65 | C[C@]12CCC(=O)C[C@@H]1CC[C@@H]1[C@@H]2CC[C@]2(C)C=CC[C@@H]12 | 92.2% (inactive)
66 | NC(=O)N1CCC2(CC1)NC(=O)N(c1ccccc1)N2 | 91.9% (inactive)

Row | Structure (SMILES) | viability
67 | Cc1cc(C)nc(-n2nc(C)cc2NC(=O)CN2CCC(C)CC2)n1 | 91.8% (inactive)
68 | O=C(c1cc2cc(F)ccc2[nH]1)N(Cc1cccnc1)CC1CCCN(C2CCCCC2)C1 (centres undefined) | 84.5% (inactive)
69 | CC1(CCc2ccccc2)NC(=S)N(c2ccc(Cl)cc2)N1 (centres undefined) | 89.4% (inactive)
70 | O=C(C[n+]1ccc(C(=O)N/N=C/c2ccc(O)cc2)cc1)c1ccccc1 | 103% (inactive)
71 | COC(=O)CSc1nnc(CNc2ccc(Cl)cc2)n1-c1ccccc1 | 94.6% (inactive)
72 | Nc1cc([N+](=O)[O-])cc2oc(-c3ccccc3)cc12 | 83.1% (inactive)
73 | COc1ccccc1-n1cc2c([N+](=O)[O-])cc([N+](=O)[O-])cc2n1 | 103% (inactive)
74 | CCCCNc1nc(N(C)c2ccccc2)nc(-n2ccnc2)n1 | 85.3% (inactive)
75 | O=C(CSc1nc2cc(Cl)ccc2o1)c1cccs1 | 96.2% (inactive)
76 | COC(=O)c1ccc(CSc2nc3cc(Cl)ccc3o2)cc1 | 101% (inactive)
77 | C=CCN(CC(=O)c1sc(C(=O)OCC)nc1C)c1cccc(Br)c1 | 91.5% (inactive)
78 | CCCCOC(=O)c1ccc(O)cc1 | 95% (inactive)
79 | [O-][n+]1c2ccccc2c2n1CCN1CCOC21c1ccc(Cl)cc1 (centres undefined) | 85.2% (inactive)
80 | Cc1nonc1NC(=O)CSc1ccc(-c2ccccc2)nn1 | 90.2% (inactive)
81 | O=C(OCC(=O)c1cccs1)C1=COCCO1 | 98.4% (inactive)
82 | CCCCn1nc(C(=O)Nc2ccccc2N2CCCC2)c2ccccc2c1=O | 82.5% (inactive)
83 | COC(=O)COc1ccc(-c2nn(C)c(=O)c3ccccc23)cc1 | 93.7% (inactive)
84 | COc1cc(CNC(=O)CCCCCCC(C)C)ccc1O | 93% (inactive)
85 | COC(=O)Cn1nc(-c2ccccc2)c2cc(Cl)ccc21 | 88% (inactive)
86 | CC1=CC(=O)NP(=O)(Oc2ccc3ccccc3c2)N1 (centres undefined) | 93.5% (inactive)
87 | CC(=O)Oc1ccc2occ(C(=O)c3cccs3)c2c1 | 102% (inactive)
88 | Nc1nc2ccccc2n1/N=C/c1ccc(Br)cc1 | 95.2% (inactive)

Row | Structure (SMILES) | viability
89 | CC(C)(C)Nc1nc(NC(C)(C)C)nc(-n2ccnc2)n1 | 90.2% (inactive)
90 | CCOC(=O)CNC(=O)CNC(=O)c1nn(-c2ccc(OC)c(Cl)c2)c(=O)c2ccccc12 | 99% (inactive)
91 | CCOC(=O)c1ccc(-n2c(CCC(=O)O)ccc2-c2cccs2)cc1 | 96.7% (inactive)
92 | CC(C)OC(=O)c1ccc(N)cc1 | 102% (inactive)
93 | CCc1ccc(NC2=NCC(c3ccccc3)S2)cc1 (centres undefined) | 87.4% (inactive)
94 | CC(C)OC(=O)c1ccc(NC(=S)NC(=O)c2cncc(Br)c2)cc1 | 94.2% (inactive)
95 | Cc1[nH]nc(SCC(=O)NCc2ccccc2)c1[N+](=O)[O-] | 90.9% (inactive)
96 | COc1ccc(-c2ccc(-c3noc(C(C)C)n3)c(OC)n2)cc1 | 81.4% (inactive)
97 | Cc1ccc(C(=O)C2CCN(CC(=O)Nc3nc(C)cs3)CC2)cc1 | 83.6% (inactive)
98 | Cc1ccc(Cl)cc1NC(=O)CN1CCN(S(=O)(=O)N2CCOCC2)CC1 | 90.4% (inactive)
99 | CCCCNC(=S)N/N=C/c1cccc(OCC)c1O | 95.4% (inactive)
100 | CCOC(=O)CN[C@H]1CCC2C3CC=C4C[C@@H](O)CC[C@]4(C)C3CC[C@@]21C (some centres undefined) | 95.8% (inactive)
101 | Cc1ccc(C(=O)ONc2ccc(N=O)cc2)cc1 | 89.5% (inactive)
102 | COc1ccc(NC(NC(=O)c2ccc(OC)cc2)C(Cl)(Cl)Cl)cc1 (centres undefined) | 85.7% (inactive)
103 | CCOC(=O)c1nn(-c2ccc(C)cc2)c2nc(Nc3ccccc3)cc(=O)n12 | 94.8% (inactive)
104 | Cn1nc([N+](=O)[O-])nc1Sc1ccc(C(C)(C)C)cc1 | 84.8% (inactive)
105 | Cn1cnc(Sc2ncnc3nc[nH]c23)c1[N+](=O)[O-] | 82.1% (inactive)
106 | Cc1cc(C)n(-c2cc(C(C)(C)C)nc3c(-c4ccccc4)cnn23)n1 | 85% (inactive)
107 | Cc1cc(-c2nnc3n2CCCCC3)c(C)n1-c1ccccc1 | 90.5% (inactive)
108 | C/C(=N\N(Cc1ccccc1)c1ccccc1)c1ccncc1 | 88.6% (inactive)
109 | CCOC(=O)CSc1nnc(-c2ccc(S(=O)(=O)NCc3cccs3)cc2)o1 | 100% (inactive)
